Only some compounds are listed: those with a hit (about 27% of all), similar ones and a draw of the others.
PTK2B oligo ant: Pyk2 (human) oligomerization antagonism; 99,000 compounds, 0.83% hits; Q293 cells, Pyk2 FERM NanoBiT luminescence; active compounds read low; Q14289; z-score (the deposit names both 25 µM and 10 µM);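 active = Z-score of -3 or lower, scaled per plate to the spread of control and sample wells; inactive = z-score above -3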;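 note: negative z-score means lost luminescence so less FERM oligomerization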
Target sequence (Q14289 whole entry, looked up): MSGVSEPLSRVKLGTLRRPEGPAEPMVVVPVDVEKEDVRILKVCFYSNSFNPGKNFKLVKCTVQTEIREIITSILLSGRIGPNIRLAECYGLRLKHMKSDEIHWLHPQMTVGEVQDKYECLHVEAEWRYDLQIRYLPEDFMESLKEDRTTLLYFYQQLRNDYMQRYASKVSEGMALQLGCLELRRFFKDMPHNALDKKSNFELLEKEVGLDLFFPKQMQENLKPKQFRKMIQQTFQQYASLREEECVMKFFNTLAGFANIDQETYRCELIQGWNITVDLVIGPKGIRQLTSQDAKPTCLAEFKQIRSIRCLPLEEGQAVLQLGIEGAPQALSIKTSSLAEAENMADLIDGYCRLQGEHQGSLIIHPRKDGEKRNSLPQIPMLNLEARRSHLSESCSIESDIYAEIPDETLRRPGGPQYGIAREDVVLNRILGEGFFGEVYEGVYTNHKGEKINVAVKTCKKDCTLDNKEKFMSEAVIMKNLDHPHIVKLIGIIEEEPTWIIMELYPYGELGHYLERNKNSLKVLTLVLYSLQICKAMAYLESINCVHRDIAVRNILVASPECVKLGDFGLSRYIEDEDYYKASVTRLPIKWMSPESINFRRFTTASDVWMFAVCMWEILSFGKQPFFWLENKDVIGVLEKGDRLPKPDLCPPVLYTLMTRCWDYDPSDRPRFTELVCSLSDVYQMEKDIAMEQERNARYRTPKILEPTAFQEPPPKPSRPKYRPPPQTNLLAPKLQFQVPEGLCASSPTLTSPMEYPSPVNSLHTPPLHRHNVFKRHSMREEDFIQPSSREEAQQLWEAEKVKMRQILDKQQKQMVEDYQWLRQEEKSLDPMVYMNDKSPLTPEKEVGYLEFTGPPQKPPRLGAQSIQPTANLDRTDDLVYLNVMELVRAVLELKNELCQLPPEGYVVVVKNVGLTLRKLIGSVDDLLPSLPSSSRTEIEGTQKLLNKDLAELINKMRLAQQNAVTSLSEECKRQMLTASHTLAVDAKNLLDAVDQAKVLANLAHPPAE
CYP2C9 inh: inhibitors of human CYP2C9; 96,000 compounds, 20% hits; inhibition, % at 5 µM; CYP2C9 Supersomes, luciferin-H conversion, luminescence;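 active = blocking of liver enzyme CYP2C9 beyond about 50% at 5 µM, limit read from the data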
Cav32 inh: blocks human Cav3.2 T-type calcium channel; 100,000 compounds, 4% hits; AID 449739; B-score at 10 µM; Cav3.2-expressing cells, Fluo-4 calcium fluorescence FDSS; active compounds read low;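 active = single-dose well whose peak fluorescence ratio is a statistical outlier from its plate by either plate-standardised score or position-corrected B-score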
CYP2C19 inh: human CYP2C19 inhibition. 96,000 compounds, 21% hits. AID 778. CYP2C19 Supersomes, luciferin-H EGE luminescence, 30 min. P33261. inhibition, % at 5 µM;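 active = CYP2C19 inhibition above a set limit at 5 µM in the primary screen, cut at about 50% in these data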
CYP2C19 activ: increases human CYP2C19 enzyme activity | recombinant CYP2C19, luciferin-H EGE luminescence; active compounds read high; 0 = fully inhibited enzyme, 1 = untreated enzyme | activation factor at 5 µM | 96,000 tested, under 10 active | AID 1025;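 active = activation factor of at least 2 at 5 µM in the primary screen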
CYP2C9 act: CYP2C9 (human) activation; 96,000 compounds, 1.4% hits; recombinant CYP2C9, luciferin-H conversion, luminescence; active compounds read high; factor 1 = untreated enzyme, 0 = blocked; P11712; AID 1024; activation factor at 5 µM;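 active = activation factor of 2 or more for CYP2C9 at a 5 µM dose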
A number is an active result; - = inactive; . = not tested or not shown.

SMILES	PTK2B oligo ant	CYP2C9 inh	Cav32 inh	CYP2C19 inh	CYP2C19 activ	CYP2C9 act
C=CCN(CCNP(=O)(OCC)OCC)CP(=O)(OCC)OCC	-	-	-	-	-	-
COc1ccccc1NC(=O)c1c(NC(=O)c2ccco2)sc2c1CCC2	-	64	-	-	-	-
COc1ccc(C/C(O)=C(\C#N)c2nc3ccccc3[nH]2)cc1OC	-	50.5	-	-	-	-
Cc1ccc(Cn2nnc3c(=O)[nH]c(C4CCCN(C(=O)Nc5ccc(F)cc5F)C4)nc32)cc1 (stereo not drawn)	-	54	-	-	-	-
CCCCn1c(-c2ccccc2)nc2c(=O)n(C)c(=O)[nH]c21	-	67	-	-	-	-
NNC(=O)c1cccc(COc2cccc(Br)c2)c1	-	68.4	-	98.4	-	-
Cc1sc(NC(=O)c2oc3ccccc3c2C)c(C#N)c1C	-	-	-	-	-	-
COC(=O)Nc1ccc(C)cc1NC(=O)OC	-	-	-	-	-	-
O=C(OCc1ccc(Cl)cc1)c1ccccc1C(=O)c1ccccc1	-	-	.	72	-	-
CC1=C(C(N)=O)C(c2cccnc2)n2nc(-c3cccc(Cl)c3)nc2N1 (stereo not drawn)	-	-	-	-	-	-
CCOC(=O)Cc1c(C)nc2cc(-c3ccc(Cl)cc3)[nH]n2c1=O	-	-	-	-	-	-
O=C(OCC(=O)N1CCC(Cc2ccccc2)CC1)c1ccc[nH]c1=O	-	-	-	-	-	-
CCN(CCNC(=O)CN(C)S(=O)(=O)c1cccc2nsnc12)c1ccccc1	-	59	-	89	-	-
CC(C)(C)c1nc(CN2CCCCC2)cc(CN2CCCCC2)c1O	-	-	-	-	-	-
COc1ccc(OC)c(/C=N/NC(=O)c2csc3ccccc23)c1	-	-	.	-	-	-
N#CC(c1ccccc1F)(c1ncc(C(F)(F)F)cc1Cl)N1CCOCC1 (stereo not drawn)	-	-	-	-	-	-
CC1CCN(CC(O)COCCC23CC4CC(CC(C4)C2)C3)CC1 (stereo not drawn)	-	-	-	-	-	-
O=C(COc1ccc(Cl)cc1Cl)Nc1ccccn1	-	78	-	70	-	-
Cc1ccc(S(=O)(=O)N(CCC#N)CCN2CCCC2)cc1	-	-	-	-	-	-
Clc1ccc(CN2CCC(c3nc4ccc(Cl)cc4[nH]3)CC2)cc1	-	-	.	-	-	-
CCn1nc(C(=O)OC(C(=O)c2c[nH]c3ccccc23)c2ccccc2)c2ccccc2c1=O (stereo not drawn)	-	74	-	-	-	-
COc1cc(Br)c(C(C)NC(=O)c2cccc(Br)c2)cc1OC (stereo not drawn)	-3.2	66	-	62	-	-
CCOc1ccccc1C1NC(=O)NC(C)=C1C(=O)OC1CCCCC1 (stereo not drawn)	-	-	-	-	-	-
CCOc1cc(/C=N/NC(=O)CN2CCOCC2)ccc1OCc1ccc(Cl)cc1	-	-	-	-	-	-
CC(=O)Nc1cc(C(=O)OCC(=O)c2ccc(Cl)cc2Cl)ccc1C	-	-	-	-	-	2
SMILES	PTK2B oligo ant	CYP2C9 inh	Cav32 inh	CYP2C19 inh	CYP2C19 activ	CYP2C9 act
COC(=O)[C@@H]1C[C@@]2(O)[C@@H](O)[C@@H](O)[C@@H](O)C[C@H]2N1CC(c1ccccc1)c1ccccc1	.	.	-	.	.	.
N#Cc1ccc(-c2ccccc2)nc1SCC(=O)c1cc2ccccc2oc1=O	-	76	-	-	-	-
O=C(/C=C/c1ccccc1)CC(O)(c1ccccc1)C(F)(F)C(F)F (stereo not drawn)	-	-	-	-	-	-
CC(=O)c1c(C)[nH]c(C(=O)Nc2ccc3c(c2)OCCO3)c1C	-	-	-	-	-	-
CCC1CCCCN1S(=O)(=O)c1ccc(S(=O)(=O)N(Cc2cccs2)C2CC2)cc1 (stereo not drawn)	-	71.3	-	69.4	-	-
O=C(COC(=O)c1ccc2c(c1)OCCO2)NCCC1=CCCCC1	-	-	-	-	-	-
CC1(C)CC(=O)C=C(OC(=O)c2ccc(Cl)cc2)C1	-	53	-	-	-	-
CC(C)NC(=O)CCS(=O)(=O)c1ccc(Br)s1	-	-	-	-	-	-
O=S1(=O)C=CC(Nc2cccc(Cl)c2)C1 (stereo not drawn)	-	71	-	-	-	-
O=C1c2ccccc2C(=O)N1CCc1csc(-c2cccc(F)c2)n1	-	52	-	100	-	-
O=C(O)C1CCC(=O)N(C2CCCCC2)C1c1ccccc1 (stereo not drawn)	-	.	-	.	.	.
CCOCCCNS(=O)(=O)c1ccc(NC(=O)c2ccccc2)cc1	-	-	-	-	-	-
CCCCCCn1c(SCC(=O)Nc2cc(C)on2)nc2ccccc2c1=O	-	71	-	-	-	-
Cc1ccc(C)c(NS(=O)(=O)c2cc(C(=O)Nc3ccccc3-c3ccccc3)ccc2C)c1	-	80	-	54	-	-
O=C(OCc1cnc(Cl)s1)c1ccccc1Cl	-	-	-	77	-	-
CCOC(=O)Nc1cc(C(=O)OC)ccc1C	-	-	-	-	-	-
CCOC(=O)C1=C(c2ccccc2)N(C)C(=O)NC1c1ccc(O)c(OC)c1 (stereo not drawn)	-	-	-	69.4	-	-
CC(=NCCc1ccccc1)C1=C(O)CSC1=O	-	-	-	67	-	-
Cc1cc(NC(=O)CSc2ccccc2)no1	-	-	-	50.6	-	-
CCC(Sc1nc2ccccc2[nH]1)C(=O)Nc1cc(C)on1 (stereo not drawn)	-	-	-	-	-	-
CC(C)SC1=NC(C)(C)C=C(/C=C/c2c(Cl)cccc2Cl)N1	-	70	-	78	-	-
COC(=O)CSC(C(=O)Nc1ccc(C)c(C)c1)c1ccccc1 (stereo not drawn)	-	59.6	-	91.6	-	-
COc1ccc(CN2C(=O)c3cccnc3C2Nc2cc(Cl)c(OC)cc2OC)cc1 (stereo not drawn)	-	-	-	-	-	-
Cc1ccc(NC2=NC(c3ccccc3)n3c(nc(C)cc3=O)N2)c(C)c1 (stereo not drawn)	-	-	-	83	-	-
Cc1ccc(C(=O)NCc2ccc(N3CCN(C(=O)OC(C)(C)C)CC3)cc2)cc1	-	-	.	-	-	-
SMILES	PTK2B oligo ant	CYP2C9 inh	Cav32 inh	CYP2C19 inh	CYP2C19 activ	CYP2C9 act
Cc1ccc(C)c(OC(=O)c2ccncc2)c1	-	.	-	.	.	.
Cc1cc(C)nc(SCc2nnc(SCc3ccccc3Cl)o2)n1	-	-	-6.17	77.6	-	-
O=C(CSc1nnc(-c2cccnc2)o1)c1cc2ccccc2oc1=O	-	70	-	-	-	-
NC(=O)c1ccc(-n2nnnc2Oc2ccccc2)cc1	-	-	-	-	-	-
O=C(Nc1ccccc1Cl)c1ccccc1Oc1ccc(C(F)(F)F)cc1[N+](=O)[O-]	-	87.5	.	72.8	-	-
CC1CCCC(C)N1S(=O)(=O)c1ccc(S(=O)(=O)NCCc2ccncc2)cc1 (stereo not drawn)	-	.	-	.	.	.
COc1ccc(-c2nc(C#N)c(NCc3cccnc3)o2)cc1OC	-	50.9	-	-	-	-
CN(C)S(=O)(=O)c1ccc(/C(O)=C2/C(=O)C(=O)N(Cc3cccnc3)C2c2ccncc2)cc1 (stereo not drawn)	-	-	-	-	-	-

From PubChem BioAssay
